Some test systems named below: RPMI-8226 leukemia; OVCAR-8 ovarian; OVCAR-5 ovarian; OVCAR-4 ovarian; SK-OV-3 ovarian; IGROV1 ovarian; OVCAR-3 ovarian; HS 578T breast; NCI/ADR-RES ovarian; BT-549 breast; MDA-MB-435 melanoma; SW-620 colon; MCF7 breast; HCT-116 colon; HCC-2998 colon; KM12 colon; T-47D breast.
What all share (assay): NCI-60 one-dose screen, 48 h (100 = growth as untreated, 0 = no growth, -100 = all killed)
Holding throughout (conditions): 10 µM unless noted

The structures appear in SMILES notation. The panel holds about 83,000 compounds, 20% with a hit somewhere; the sample as a whole holds those more often.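 Cell lines were cultured in 96-well plates, exposed to a single compound concentration, and assessed for percent growth 48 hours later.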 A number with no mark means an inactive call. Activity calls are given as the source filed them. How the source made its calls: active means growth percent below 10; inactive means the rest.

In the case of `COc1ccc(Oc2nc(Nc3ccc(N4CCCCC4)nc3)ncc2NC(=O)c2cc(OC)cc(OC)c2)cc1`, the growth with RPMI-8226 leukemia is 24.4%; in the experiment with OVCAR-8 ovarian it was 57%; in the experiment on OVCAR-5 ovarian, 76.7%; in the experiment on OVCAR-4 ovarian, 56.7%; in the experiment with SK-OV-3 ovarian, 57.6%; with IGROV1 ovarian, 58.3%. Also, the growth in the experiment on OVCAR-3 ovarian is 6.75% (active); with HS 578T breast it was 44.6%; in the experiment with NCI/ADR-RES ovarian, 26.1%; in the experiment on BT-549 breast it was 56.5%; with MDA-MB-435 melanoma it was -30.6% (active); in the experiment with SW-620 colon, 30.6%. The growth is 9.76% (active) in the experiment on MCF7 breast, 18.8% in the experiment with HCT-116 colon, 65.8% in the experiment on HCC-2998 colon and 20.2% with KM12 colon.

`CCCCOc1ccc(NC(=O)n2nc(N=NN(C)C)c3ccc(Cl)cc32)cc1`: the growth was 92.7% with RPMI-8226 leukemia; 105% with OVCAR-8 ovarian; 103% with OVCAR-5 ovarian; 96.6% with OVCAR-4 ovarian; 86% in the experiment with SK-OV-3 ovarian; 82.8% in the experiment on IGROV1 ovarian. The growth in the experiment with OVCAR-3 ovarian is 104%; in the experiment on HS 578T breast, 93.6%; in the experiment with NCI/ADR-RES ovarian, 98.3%; with BT-549 breast, 98.8%; with MDA-MB-435 melanoma it was 106%; with SW-620 colon it was 106%. The growth with MCF7 breast was 85.2%; with HCT-116 colon, 91.3%; in the experiment on HCC-2998 colon, 113%; with KM12 colon it was 110%.

In the case of `CCOc1cc(N)ccc1C(=O)NCCCN(CC)CC`, the growth is 95.9% in the experiment on RPMI-8226 leukemia; 118% in the experiment with OVCAR-8 ovarian; 93.9% in the experiment on OVCAR-5 ovarian; 109% in the experiment with OVCAR-4 ovarian; 110% in the experiment with SK-OV-3 ovarian; 96.5% in the experiment with IGROV1 ovarian. The growth in the experiment on OVCAR-3 ovarian was 105%; in the experiment with HS 578T breast, 99.1%; in the experiment with NCI/ADR-RES ovarian it was 94.2%; in the experiment with T-47D breast, 101%; in the experiment on BT-549 breast, 98.8%; in the experiment on MDA-MB-435 melanoma, 106%. Also, the growth in the experiment with SW-620 colon was 101%; with MCF7 breast, 96.4%; with HCT-116 colon it was 98%; with HCC-2998 colon it was 95.9%; in the experiment with KM12 colon it was 106%.

With `C=C1c2c(C)nn(-c3ccc(N)cc3)c2N(C)C23CC1C1(C)c4c(C)nn(-c5ccc(N)cc5)c4N(C)C(C)(CC12)C3` (stereo unspecified), the growth with RPMI-8226 leukemia is 40.9%; in the experiment on OVCAR-8 ovarian, 71%; in the experiment with OVCAR-5 ovarian, 101%; in the experiment with OVCAR-4 ovarian it was 70.7%; in the experiment with SK-OV-3 ovarian, 70.6%; in the experiment with IGROV1 ovarian, 100%. The growth was 78.4% with OVCAR-3 ovarian; 90.6% in the experiment on HS 578T breast; 78.8% in the experiment on NCI/ADR-RES ovarian; 72.7% in the experiment with BT-549 breast; 70.4% in the experiment with MDA-MB-435 melanoma; 77.1% in the experiment with SW-620 colon. The growth with MCF7 breast was 24.8%; with HCT-116 colon, 33.5%; in the experiment on HCC-2998 colon it was 85.8%; with KM12 colon, 68.3%.

Consider `CC[C@@H](C[C@H](CCO)c1ccccc1)c1cc2ccccc2o1`, for which the growth with RPMI-8226 leukemia was 90.8%; with OVCAR-8 ovarian it was 91%; in the experiment with OVCAR-5 ovarian it was 96.7%; in the experiment on OVCAR-4 ovarian it was 85.3%; with SK-OV-3 ovarian, 93.9%; in the experiment on IGROV1 ovarian it was 97.8%. For the same molecule, the growth in the experiment on OVCAR-3 ovarian was 95.7%; in the experiment with HS 578T breast, 93%; in the experiment on NCI/ADR-RES ovarian, 93.1%; in the experiment with BT-549 breast it was 97.7%; in the experiment with MDA-MB-435 melanoma, 102%; in the experiment on SW-620 colon, 89.6%. Besides, the growth with MCF7 breast was 117%; with HCT-116 colon it was 76.6%; with HCC-2998 colon it was 109%; in the experiment with KM12 colon, 88.7%.

Consider `c1ccc2c(c1)nc(-n1ccnc1)c1nc3ccccc3n12`, for which the growth in the experiment with RPMI-8226 leukemia was 77.9%; in the experiment with OVCAR-8 ovarian it was 30.4%; in the experiment on OVCAR-5 ovarian it was 82.4%; in the experiment with OVCAR-4 ovarian, 68%; in the experiment on SK-OV-3 ovarian, 21.5%; with IGROV1 ovarian, 52.5%. Besides, the growth in the experiment on OVCAR-3 ovarian was 78.1%; in the experiment on HS 578T breast, 70.3%; with NCI/ADR-RES ovarian it was 49.2%; in the experiment on BT-549 breast, 45.5%; with MDA-MB-435 melanoma, 76.1%; in the experiment with MCF7 breast it was 62.5%. Further, the growth in the experiment with HCT-116 colon is 52.5%; in the experiment with HCC-2998 colon it was 76%; in the experiment with KM12 colon, 64.9%.

Turning to `COc1ccc(-c2cc(-c3ccc(Nc4nc(Nc5ccccc5)nc(Nc5ccc(Cl)cc5)n4)cc3)nc(N)c2C#N)cc1`, the growth in the experiment on RPMI-8226 leukemia was -29.6% (active); in the experiment with OVCAR-8 ovarian it was 31.9%; in the experiment with OVCAR-5 ovarian it was -38.7% (active); in the experiment on OVCAR-4 ovarian, 4.19% (active); with SK-OV-3 ovarian it was 86.8%; with IGROV1 ovarian, -18.4% (active). The growth was -96.1% (active) with OVCAR-3 ovarian; 2.12% (active) in the experiment on NCI/ADR-RES ovarian; -32% (active) with T-47D breast; -50.6% (active) in the experiment on BT-549 breast; -58.5% (active) in the experiment on MDA-MB-435 melanoma; -45.6% (active) in the experiment on SW-620 colon. The growth in the experiment with MCF7 breast was -32.7% (active); in the experiment with HCT-116 colon it was -88.5% (active); with KM12 colon it was -12.5% (active).

For the molecule `COc1ccc(/C=C(\C#N)n2nnc3cc(F)c(F)cc32)c(OC)c1OC`, the growth in the experiment with RPMI-8226 leukemia was 41.6%; in the experiment on OVCAR-8 ovarian it was 67.6%; in the experiment on OVCAR-5 ovarian, 98%; in the experiment with OVCAR-4 ovarian it was 60.6%; with SK-OV-3 ovarian, 88.6%; with IGROV1 ovarian, 68.8%. The growth was 58.2% with OVCAR-3 ovarian; 66.2% with HS 578T breast; 70.9% with BT-549 breast; 45.7% in the experiment on MDA-MB-435 melanoma; 62% with SW-620 colon; 27.2% in the experiment with MCF7 breast. Besides, the growth was 52.9% in the experiment on HCT-116 colon, 114% with HCC-2998 colon and 67.8% in the experiment with KM12 colon.

Regarding `CN1CCC(=C2c3ccccc3C=Cc3ccccc32)CC1`, the growth in the experiment on RPMI-8226 leukemia was 72.7%; in the experiment with OVCAR-8 ovarian it was 85.4%; in the experiment on OVCAR-5 ovarian, 108%; in the experiment with OVCAR-4 ovarian, 72.9%; in the experiment on SK-OV-3 ovarian, 97.6%; in the experiment with IGROV1 ovarian, 72.7%. Also, the growth in the experiment on OVCAR-3 ovarian was 104%; with NCI/ADR-RES ovarian, 75.6%; in the experiment with T-47D breast, 72.6%; in the experiment on BT-549 breast, 113%; with MDA-MB-435 melanoma, 80.2%; in the experiment on SW-620 colon, 81.1%. The growth was 80.5% in the experiment with MCF7 breast, 66.3% with HCT-116 colon, 92.5% in the experiment on HCC-2998 colon and 94.4% in the experiment with KM12 colon.

In the case of `C=C(C)[C@@H]1CC[C@]2(C(=O)NCC(=O)O)CC[C@]3(C)[C@H](CC[C@@H]4[C@@]5(C)Cc6c([nH]c7ccccc67)C(C)(C)[C@@H]5CC[C@]43C)[C@@H]12`, the growth in the experiment on RPMI-8226 leukemia was 79.8%; in the experiment with OVCAR-8 ovarian it was 78.4%; with OVCAR-5 ovarian, 107%; with OVCAR-4 ovarian it was 75.9%; with SK-OV-3 ovarian, 75.1%; in the experiment on IGROV1 ovarian, 83.3%. Moreover, the growth was 90.5% in the experiment on OVCAR-3 ovarian; 56.9% with HS 578T breast; 95.4% in the experiment with NCI/ADR-RES ovarian; 65.7% in the experiment with BT-549 breast; 87.1% in the experiment with MDA-MB-435 melanoma; 85% with SW-620 colon. Further, the growth in the experiment with MCF7 breast is 81.4%; in the experiment on HCT-116 colon it was 77.4%; in the experiment on HCC-2998 colon it was 98.4%; with KM12 colon, 88.1%.

With `CCCc1nc2ccccn2c1Nc1ccc(C(=O)NO)cc1`, the growth with RPMI-8226 leukemia was 76.3%; in the experiment on OVCAR-8 ovarian, 78%; with OVCAR-5 ovarian it was 93.7%; with OVCAR-4 ovarian it was 91.1%; with SK-OV-3 ovarian, 80.9%; with IGROV1 ovarian, 111%. The growth is 99.1% with OVCAR-3 ovarian; 94.6% with HS 578T breast; 84.6% with NCI/ADR-RES ovarian; 98.1% in the experiment with BT-549 breast; 90.2% in the experiment with MDA-MB-435 melanoma; 86.3% with SW-620 colon. The growth was 79.6% in the experiment with MCF7 breast, 85.4% with HCT-116 colon, 91.4% in the experiment with HCC-2998 colon and 97.1% in the experiment with KM12 colon.

Turning to `CCOc1cc(C2C(Cl)C(=O)N2n2cnnc2)ccc1O` (stereo unspecified), the growth in the experiment on RPMI-8226 leukemia was 103%; in the experiment with OVCAR-8 ovarian, 95.5%; with OVCAR-5 ovarian, 106%; with OVCAR-4 ovarian, 98.2%; in the experiment on SK-OV-3 ovarian, 82.4%; in the experiment on IGROV1 ovarian, 104%. The growth in the experiment on OVCAR-3 ovarian was 96.4%; in the experiment with HS 578T breast it was 88.7%; in the experiment on BT-549 breast, 93%; in the experiment with MDA-MB-435 melanoma, 96.2%; with SW-620 colon, 97.2%; with MCF7 breast, 97.5%. Besides, the growth in the experiment with HCT-116 colon is 93.3%; with HCC-2998 colon, 99.7%; in the experiment on KM12 colon it was 99.1%.

`COc1ccc(-n2ncn(CCCCCCn3cnn(-c4ccc(OC)cc4)c3=O)c2=O)cc1`: the growth in the experiment with RPMI-8226 leukemia is 78.3%; in the experiment with OVCAR-8 ovarian, 95.2%; with OVCAR-5 ovarian, 101%; with OVCAR-4 ovarian it was 84.5%; with SK-OV-3 ovarian, 99.5%; in the experiment on IGROV1 ovarian, 90.6%. The growth in the experiment on OVCAR-3 ovarian is 98.4%; with HS 578T breast, 93.9%; in the experiment with NCI/ADR-RES ovarian, 89%; in the experiment on BT-549 breast, 101%; in the experiment on MDA-MB-435 melanoma it was 102%; in the experiment with SW-620 colon, 95.2%. In addition, the growth in the experiment with MCF7 breast is 92.7%; in the experiment on HCT-116 colon it was 94.5%; in the experiment on HCC-2998 colon, 110%; with KM12 colon it was 97%.

Turning to `O=[N+]([O-])c1cccc(/C=C/c2ccccn2)c1`, the growth in the experiment with RPMI-8226 leukemia was 51.7%; with OVCAR-8 ovarian it was 86.2%; with OVCAR-5 ovarian, 96.2%; in the experiment on OVCAR-4 ovarian, 70.5%; in the experiment with SK-OV-3 ovarian, 94%; in the experiment with IGROV1 ovarian, 86.7%. For the same molecule, the growth is 59.4% in the experiment on OVCAR-3 ovarian; 81.2% with NCI/ADR-RES ovarian; 37.9% with T-47D breast; 64.8% in the experiment on BT-549 breast; 98.4% in the experiment with MDA-MB-435 melanoma; 47.7% with SW-620 colon. The growth in the experiment on MCF7 breast was 7.24% (active); with HCT-116 colon, 39.6%; in the experiment with HCC-2998 colon, 62.2%; in the experiment on KM12 colon it was 65.9%.
